ST2 inh = inhibitors of human ST2 (IL1RL1) binding to IL-33. Q01638. AlphaLISA ST2-Fc/biotin-IL-33 interaction, 1 h. inhibition, % for hits at 17 µM. 78,000 tested, 2.3% active; in the data active = inhibition above about 30%
Hits are given with their value; - = inactive; ! = a repeat was not active. This excerpt belongs to a sample that is enriched for hits.

SMILES	ST2 inh
O=C1NC(=Nc2ccc(O)cc2)S/C1=C\c1cccc(O)c1	-
O=C(CC(c1ccccc1)c1ccc2c(c1)OCO2)NCCc1cscn1 (stereo not drawn)	-
Cc1ccc(-n2c(SCC(=O)Nc3cccc(C(F)(F)F)c3)nc3c(c2=O)SCC3)cc1	-
CC(C)c1nnsc1CNC(=O)C(C)(C)NC(=O)c1cccs1	-
O=C1NN(c2cccc(Cl)c2)C(=O)/C1=C\c1cccn1-c1ccc([N+](=O)[O-])cc1	59.0%
CCOc1ccc(/C=C2\N=C(c3ccc([N+](=O)[O-])cc3)OC2=O)cc1	-
CCC1Oc2ccccc2N(CC(=O)NC2CCCC(C)C2C)C1=O (stereo not drawn)	-
Cc1cccn2c(=O)c3cc(C(=O)NC4CCCCC4)c(=N)n(CCOCCO)c3nc12	-
CC(C)c1[nH]nc2c1C1(CCN(Cc3ccccc3)CC1)C(C#N)=C(N)O2	31%
COc1ccc(-c2nc(C(N)=O)c3c(n2)n(-c2ccc(F)cc2)c(=O)n3C)cc1	-
COc1cc(CN2CCN(C(=O)c3cc(OC)c(OC)c(OC)c3)CC2)cc(OC)c1	-
O/N=C\c1c(O)c(Br)cc2oc3c(c12)CCCC3	38%
CCCc1ccc(Oc2cn[nH]c2-c2ccc(O)c(C)c2O)cc1	-
COc1ccc2c(c1)CC(NCc1noc(-c3ccco3)n1)CC2 (stereo not drawn)	-
COCCNC(=O)c1cc2cc3ccc(Cl)cc3nc2o1	-
CC(=O)Oc1ccc(N2C(=O)C3C4c5ccccc5C(C)(c5ccccc54)C3C2=O)cc1 (stereo not drawn)	-
O=C1N=c2ccc(Cl)cc2=C1c1sc(Nc2ccc(Cl)cc2)nc1O	44%
Cc1ccccc1CN1CCC(O)CC1	-
C=CCN(c1ccccc1)S(=O)(=O)c1ccc2c(c1)CC(C)N2C(C)=O (stereo not drawn)	-
CCn1cc(C(=O)N2CCOCC2)c2cc(OC)c(OC)cc2c1=O	-
O=C(CSc1nc2c([nH]c3ccccc32)c(=O)n1-c1ccc(F)cc1)N1CCCCC1	-
COc1ccc(CNC(=O)C2(O)c3ccccc3NC(=O)N2c2cccc(OC)c2)cc1 (stereo not drawn)	-
COc1ccc(Nc2cc(C)nc(-c3ccccc3)n2)cc1	-
O=C1CSC(c2cccc(Cl)c2Cl)N1c1ccc(F)cc1 (stereo not drawn)	-
CCSc1nc2c(c(=O)n1-c1ccc(F)cc1)SCC2	-
SMILES	ST2 inh
CC(=O)c1ccc(NC(=O)O[C@@H]2CO[C@H]3[C@@H]2OC[C@@H]3NC(=S)Nc2cccc(C#N)c2)cc1	-
Cc1ccc(C23C[C@@H]4C[C@@H](CC(Cl)(C4)C2)C3)cc1N	-
CNCC1OCCc2ccccc21 (stereo not drawn)	-
CCOc1ccc2nc(NC(=O)C3CCCCC3)sc2c1	-
O=S(=O)(c1cccc2nsnc12)N1CCN(C23CC4CC(CC(C4)C2)C3)CC1	-
COc1cccc(/C=C2\C(=O)Nc3ccc(Br)cc32)c1OC	-
CCOc1ccc(/C=C2\N=C(c3cc([N+](=O)[O-])cc([N+](=O)[O-])c3)OC2=O)cc1	40.0%
Cn1c(N)c(C(=O)CN2CCOCC2)c(=O)n(C)c1=O	-
Cc1ccc(-n2c(SCC(=O)Nc3nccs3)nc3c(c2=O)SCC3)cc1	-
CCN(CCNC(=O)CN1C(=O)/C(=C/c2ccccc2F)Sc2ccccc21)c1ccccc1	42%
COCCNC(=O)c1cc2c(=O)n3ccccc3nc2n1C	-
COc1ccc(Nc2nc(-c3nnc(-c4ccc(C)cc4)o3)nc3ccccc23)cc1OC	-
CCOC=NC1=C(C#N)C(c2ccccc2)C2=C(CC(C)(C)CC2=O)O1 (stereo not drawn)	59%
COc1ccc(Cl)cc1NC(=O)c1cc(-c2ccco2)on1	-
COc1ccc(OC)c(C2C(C(=O)OC3CC(C)CCC3C(C)C)=C(C)Nc3nnnn32)c1 (stereo not drawn)	-
COc1ccc(-c2noc([C@@H]3C[C@H](NC(=O)CCC(=O)O)CN3C)n2)cc1	30%
Cc1ccc(NCN2C(=O)c3ccccc3C2=O)c(C)c1	-
CCOC(=O)c1[nH]ncc1CN1CCCC(Nc2ccccc2)C1 (stereo not drawn)	-
CCOc1ccc2c(c1)sc(=NC(=O)c1ccc(S(=O)(=O)N3CCOCC3)cc1)n2C	-
COc1ccc(-n2c(=O)[nH]cc(C(=O)Nc3ccc(F)cc3F)c2=O)cc1	-
COc1ccccc1C(=O)Nc1cccc(-c2nc3ncccc3o2)c1	-
O=C(CN1CCN(Cc2ccccc2F)C1=O)N1CCOCC1	-
COc1cc(C(Nc2cc(C)ccn2)c2ccc3cccnc3c2O)ccc1O (stereo not drawn)	-
O=C1CC(c2ccccc2)CC2=C1C(c1cc(Br)ccc1F)Nc1ccccc1N2 (stereo not drawn)	-

Assay outcomes from PubChem.
